Results taken from PubChem BioAssay (Tox21).
A number with no mark means an inactive call. Activity calls are given as the source filed them. Calls follow the shape of the full dose curve.

biological target: Thyrotropin-releasing hormone receptor (Homo sapiens) (UniProt P34981); assay: qHTS assay to identify small molecule agonists of the thyrotropin-releasing hormone receptor (TRHR) signaling pathway (AID 1346891); settings: TRHR-HEK293 calcium fluorescence, agonist mode; series mostly up to 57.6 µM; activation: at the top concentration;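 as to activation: HEK293 cells expressing TRHR with calcium dye readout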
Sequence (P34981 whole entry, looked up): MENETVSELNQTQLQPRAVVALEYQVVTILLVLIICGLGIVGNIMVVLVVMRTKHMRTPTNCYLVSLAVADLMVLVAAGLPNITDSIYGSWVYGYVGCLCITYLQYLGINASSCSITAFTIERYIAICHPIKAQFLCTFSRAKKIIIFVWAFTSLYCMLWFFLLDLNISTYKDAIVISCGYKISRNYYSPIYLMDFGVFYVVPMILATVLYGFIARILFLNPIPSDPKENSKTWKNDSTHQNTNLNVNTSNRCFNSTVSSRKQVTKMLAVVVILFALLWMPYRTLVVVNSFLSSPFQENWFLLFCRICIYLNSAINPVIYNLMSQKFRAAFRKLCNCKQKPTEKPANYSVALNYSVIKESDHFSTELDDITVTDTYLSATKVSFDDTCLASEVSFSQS
Description: National Center for Advancing Translational Sciences [NCATS] NIH Chemical Genomics Center [NCGC] U.S. Environmental Protection Agency [EPA] National Institutes of Environmental Health Sciences [NIEHS] National Toxicology Program [NTP] Assay overview: Thyrotropin-releasing hormone (TRH) receptor (TRHR) is a G-protein-coupled receptor which binds the tripeptide thyrotropin releasing hormone. TRHR is found in the brain and, when bound by TRH, acts (through phospholipase C) to increase intracellular inositol trisphosphate. It plays a crucial role in the anterior pituitary where it controls the synthesis and secretion of thyroid stimulating hormone and prolactin. The TRHR-Hek293 assay is a cell-based assay, and it has the potential to screen G protein-coupled receptors. A compound/drug can either activate (agonist) or suppress (antagonist) GPCRs that can be monitored by levels of intracellular calcium. Using this assay, the Tox21 10K compound library was screened to identify potential TRHR agonists.
Assay Protocol Summary: The TRHR-Hek293 cells were dispensed at 1500cells/4uL/well in 1536-well black-clear bottom plates using a Multidrop dispenser. After the assay plates were incubated at a 37 C/5% CO2 incubator for 18 hours, 4 uL of Dye-Loading Solution was added to each well. The plates were incubated at 37 C for 2 hours. For agonist mode, 23 nL of compounds dissolved in DMSO, positive controls or DMSO only was transferred to the assay plate by a pin tool. The fluorescence intensity in the plates was measured using FDSS 7000EX kinetic plate reader for 3 min at 1 sec intervals. Each test compound was measured at 15 concentrations and in triplicates.
% is scaled to controls: 0 for no effect and ±100 for the full control effect; potency is read from the fitted curve at half-maximal effect.

In order of rising “activation” value:
1. Cc1cc(=O)oc2cc(N(C)C)ccc12  -0.569%
2. CCCCN1C(=O)[C@@H]([C@H](O)C2CCCCC2)NC(=O)C12CCN(Cc1ccc(Oc3ccc(C(=O)O)cc3)cc1)CC2  -0.425%
3. Cc1cc(O)c(Cl)c(C)c1Cl  -0.379%
4. Nc1ccccc1O  -0.274%
5. O=C1c2c(O)ccc(Nc3ccc(CCO)cc3)c2C(=O)c2c([N+](=O)[O-])ccc(O)c21  -0.0849%
6. CCCCCCCCCCC=O  0.0932%
7. CCCCCCCCCCCCCCCC(=O)OC[C@H](O)[C@H]1OC(=O)C(O)=C1O  0.0981%
8. O=C1CCCCCN1SSN1CCCCCC1=O  0.238%
9. O=C(Oc1ccccc1)c1ccccc1C(=O)Oc1ccccc1  0.758%
10. O=[N+]([O-])c1cc(Cl)c(Cl)c(Cl)c1Cl  1.92%
11. Nc1ccc(N)c2ccccc12  3.03%
12. CC1=C(/C=C/C(C)=C/C=C/C(C)=C/C=O)C(C)(C)CCC1  3.37%
13. CCC(C)Nc1ccc(NC(C)CC)cc1 (stereo not given)  3.54%
14. Cc1[nH]cnc1C[C@H]1CCc2c(C)c3ccccc3n2C1=O  7.38%
15. CN(C)C(=O)C1(N2CCCCC2)CCN(CC[C@@]2(c3ccc(Cl)c(Cl)c3)CN(C(=O)c3ccccc3)CCO2)CC1  7.97%
16. CCCCCCCCCCCC[N+](C)(C)CCCCCCCCCCCC  11.6%
17. O=C(Nc1cccc([N+](=O)[O-])c1)c1cc2ccccc2cc1O  12.8%
18. O=C1C=CC(=O)N1c1ccc(Cc2ccc(N3C(=O)C=CC3=O)cc2)cc1  14.7%
19. CCCCCCCCCCCCCC[P+](CCCC)(CCCC)CCCC (tested in a mixture with another compound)  15.6%

In order of rising “activation” value:
1. CCCCCOc1ccccc1/C(=C\SC)n1ccnc1  -1.59% [at 26.5 µM]
2. N/C(=N\N=C\c1ccc(Cl)cc1)N/N=C/c1ccc(Cl)cc1  -1.24% [at 26.5 µM]
3. CC(C)=CCOc1ccc(/C=C/C(=O)c2ccc(OCC=C(C)C)cc2OCC(=O)O)cc1  -0.477% [at 26.5 µM]
4. C[C@]12CCC(=O)C=C1CC[C@@H]1[C@@H]2[C@@H](O)C[C@@]2(C)[C@H]1CC[C@]2(O)C(=O)COC(=O)CCC(=O)O  -0.343% [at 26.5 µM]
5. N#CC1(c2ccc(F)cc2)CCC(=O)CC1  -0.281% [at 26.5 µM]
6. COc1ccc(-c2ccc3cc(C(=O)O)ccc3c2)cc1C12CC3CC(CC(C3)C1)C2  -0.191% [at 26.5 µM]
7. COc1c(C)c2c(c(O)c1C/C=C(\C)CCC(=O)O)C(=O)OC2  -0.0385% [at 26.5 µM]
8. CCCCCCCCOc1ccccc1C(=O)Nc1ccc(C(=O)OCC[N+](C)(CC)CC)cc1  0.0119% [at 26.5 µM]
9. CC(C)(C)CC(C)(C)c1ccc(O)c(Cc2ccc(Cl)cc2Cl)c1  0.404% [at 26.5 µM]
10. Cc1cc(O)c2ccccc2c1O  0.827% [at 26.5 µM]
11. CCOc1ccc2nc3cc(N)ccc3c(N)c2c1  1.76% [at 26.5 µM]
12. OC1(c2ccc(Cl)c(C(F)(F)F)c2)CCN(CCCC(c2ccc(F)cc2)c2ccc(F)cc2)CC1  1.91% [at 26.5 µM]
13. COc1cccc2c1C(=O)c1c(O)c3c(c(O)c1C2=O)C[C@@](O)(C(=O)CO)C[C@@H]3O[C@H]1C[C@H](N)[C@H](O[C@@H]2CCCCO2)[C@H](C)O1  2.46% [at 26.5 µM]
14. Cc1ccc(O)c2ncccc12  5.26% [at 26.5 µM]
15. CSc1ccc2c(c1)C(N1CCN(C)CC1)Cc1ccccc1S2 (stereo not given)  5.27% [at 26.5 µM]
16. CN1CCN(CCC(=O)N2c3ccccc3Sc3ccc(C(F)(F)F)cc32)CC1  18.1% [at 26.5 µM]

In the case of Clc1ccccc1C(c1ccccc1)(c1ccccc1)n1ccnc1, the Potency was “inactive”.
For CCCC(=O)OC[C@@H](OC(=O)CCC)[C@@H](OC(=O)CCC)[C@H](Cn1c2nc(=O)[nH]c(=O)c-2nc2cc(C)c(C)cc21)OC(=O)CCC, the Potency was 13.5 µM (active).
With Cc1c(C)c2c(c(C)c1O)CCC(C)(COc1ccc(CC3SC(=O)NC3=O)cc1)O2 (stereo not given) the Potency was “inactive”.

In order of falling activation:
1. C[n+]1cc2c3c(ccc2c2ccc4cc5c(cc4c21)OCO5)OCO3  2.25% [at 11.8 µM]
2. O=C(OC[C@H]1O[C@@H](OC(=O)c2cc(O)c(O)c(OC(=O)c3cc(O)c(O)c(O)c3)c2)[C@H](OC(=O)c2cc(O)c(O)c(OC(=O)c3cc(O)c(O)c(O)c3)c2)[C@@H](OC(=O)c2cc(O)c(O)c(OC(=O)c3cc(O)c(O)c(O)c3)c2)[C@@H]1OC(=O)c1cc(O)c(O)c(OC(=O)c2cc(O)c(O)c(O)c2)c1)c1cc(O)c(O)c(OC(=O)c2cc(O)c(O)c(O)c2)c1  0.113% [at 11.8 µM]
